The list is not random: actives were taken first. Their share in the collection is about 0.4%.
FMDV FLuc: Primary qHTS Assay for Foot and Mouth Disease Virus Antivirals against NCGC Sytravon and CBC Compound Libraries: Firefly Luciferase Signal; AID 1745856, 2022; 120,000 compounds, 0.23% hits; Potency, µM (doses to about 57.5 µM), for inactives: at the highest dose activity change, negative = inhibition, most hits filed as inhibitors; FMDV antiviral cell assay, firefly luciferase signal; further: nearly all actives have a fitted effect of over 60% in size
FMDV Renilla: Primary qHTS Assay for Foot and Mouth Disease Virus Antivirals against NCGC Sytravon and CBC Compound Libraries: Renilla Luciferase Signal | Potency, µM (titrated, usually from 57.5 µM), for inactives: at the top dose activity change, negative = inhibition, hits mostly inhibitors | FMDV replicon cells, Renilla luciferase signal | 120,000 compounds, 0.32% hits | AID 1745857, 2022; further: nearly all actives have a fitted effect of over 55% in size
The depositor's hits bear a star; u = inconclusive; [ ] = remark or other dose. The call rests on the fitted dose curve. On the % scale 0 is the no-effect control and ±100 the full control effect; potency means the concentration at half of the fitted maximal effect.

SMILES	FMDV FLuc	FMDV Renilla
COc1ccc(-c2noc(CCCC(=O)Nc3cccc(Cl)c3C)n2)cc1	-14.2%	-12.4%
COc1ccccc1-c1nnc(SCc2csc(Nc3ccc(C)cc3)n2)o1	23.6%	0.9%
O=C(Cc1c[nH]c2ccccc12)NCCc1c[nH]c2ccc(F)cc12	14.1%	36.8%
COc1ccc2c(=O)c(-c3ccc(OC)c(OC)c3)c(C(F)(F)F)oc2c1	23.6%	-6.5%
CSc1ccc(/C=C/C(=O)c2cccc(Br)c2)cc1	23.7%	7.1%
COc1cc(-c2nc(-c3ccc(Br)cc3)no2)cc(OC)c1OC	0.398µM*	-7.8%
Cn1c(=O)c2c(ncn2Cc2ccc(F)cc2)n(C)c1=O	8.1%	-6.1%
COc1ccc(-c2c(C(F)(F)F)oc3cc(OS(C)(=O)=O)ccc3c2=O)cc1OC	3.55µM*	u
Cc1ccc(C)c(-c2csc(Nc3ccc(S(N)(=O)=O)cc3)n2)c1	u	17.8µM*
COc1ccccc1CC(=O)N1CCN(c2nc(-c3ccc(Cl)cc3)no2)CC1	u	7.08µM*
CCOc1ccc2c(=O)c(-c3ccc(OC)c(OC)c3)c(C)oc2c1	-19.9%	-28.6%
O=C(NC1CCCCCC1)c1ccc2ncsc2c1	101.2%	20.8%
Cc1cccc(C)c1-n1nnnc1SCn1nnc2ccccc2c1=O	20µM*	17.8µM*
Cc1ccc(S(=O)(=O)N2CCc3cc(C(=O)Nc4ccc(C(F)(F)F)cc4)ccc32)cc1	1.8%	135.8%
COc1cccc(CN2CCC(C(O)(c3ccccc3)c3ccccc3)CC2)c1OC	u	16.5%[1.06 µM]
COc1ccc(CNC(=O)Cn2c(=O)oc3cc(S(=O)(=O)N4CCCC4)ccc32)cc1	16.5%	-7.7%
O=S(=O)(Nc1nc2ccccc2nc1Nc1ccc(F)c(Cl)c1)c1ccc(F)cc1	15.9%	2.0%
Cc1c(Oc2ccc(C#N)c(C#N)c2)cccc1Oc1ccc(C#N)c(C#N)c1	2.24µM*	2.51µM*
N#CC1(NC(=O)CSCc2ccc(Cl)cc2)CCCCCC1	24.0%	56.4%
Cn1c(=O)c2c(ncn2CC(=O)OCc2cccc3ccccc23)n(C)c1=O	9.2%	-3.2%
COc1cc(OC)cc(C(=O)Nc2ccc3oc(C)nc3c2)c1	261.2%	28.9%
CCc1ccc2oc(C(=O)NCCc3ccc(OC)c(OC)c3)cc(=O)c2c1	35.5µM*	u
COC(=O)c1ccc(NC(=O)CN(C)S(=O)(=O)c2ccc3c(c2)CCCC(=O)N3)cc1	-3.0%	0.9%
COc1ccc(-c2cnc(CCC(=O)N3CCS(=O)CC3)o2)cc1	27.3%	-4.4%
CC#CC[N+](C)(C)CCCCCCCCCCCC	12.6µM*	u
SMILES	FMDV FLuc	FMDV Renilla
CCOc1ccccc1Oc1ccc(CNC(=O)Nc2cccnc2)cn1	13.7%	-15.9%
Cc1ccc(C(C)C)c(OCC(O)Cn2cnc3c2c(=O)n(C)c(=O)n3C)c1 (configuration not stated)	25.1µM*	25.1µM*
Cc1csc2nc(-c3cccc(NC(=O)c4cccc(F)c4)c3)cn12	-4.3%	12.6µM*
O=C(c1ccncc1)N1CCN(Cc2c[nH]c3ccccc23)CC1	-23.4%	-17.1%
CCOc1ccc(NC(=O)COc2ccc(OC)cc2)c2cccnc12	8.2%	-12.5%
CC(C)c1ccc(NC(=O)Cn2c(=O)oc3cc(S(=O)(=O)N4CCCC4)ccc32)cc1	6.31µM*	u
CCOC(=O)c1sc(Nc2ccccc2)nc1C(F)(F)F	0.0%	-3.6%
O=C(NC1CCCCC1C(F)(F)F)c1ccc2ncsc2c1 (configuration not stated)	8.91µM*	144.0%
O=C(Nc1c(Cl)cccc1Cl)C1=C(c2ccccc2)S(=O)(=O)CCO1	u	15.8µM*
COc1ccc(-c2noc(N3CCN(c4ccc(Cl)cc4)CC3)n2)cc1OC	-12.9%	-5.4%
Clc1ccccc1CN1CCc2ccccc2C1	20.7%	2.3%
COC(=O)C1CN(Cc2ccc(OC)cc2)CCS(=O)(=O)N1Cc1ccc(Cl)cc1 (configuration not stated)	0.0%	0.0%
CC1OC(OC2CCC3(C=O)[C@H]4CCC5(C)C(C6=CC(=O)OC6)CCC5(O)[C@@H]4CCC3(O)C2)CC(O)C1O (some centres not stated)	u	0.282µM*
COc1ccc(C(=O)Nc2ccc3oc(-c4ccncc4)nc3c2)cc1OC	-0.1%	-5.4%
Cc1ccc(CNC(=O)c2ccc(Cl)c(-n3c(C)nc4cccnc43)c2)cc1	5.5%	24.9%
C(#CCN1CCN(CC#CCOCc2ccccc2)CC1)COCc1ccccc1	-6.6%	-3.5%
COc1ccc(NC(=O)COc2ccc(Cl)cc2)c2cccnc12	u	11.2µM*
COc1cccc(/C=C(\C#N)c2nc3ccccc3o2)c1	89.1%	146.3%
COc1cc(CNC(=O)c2ccc3nc(CCc4ccccc4)oc3c2)cc(OC)c1OC	-23.5%	15.0%
CCCCCCn1nc(C(=O)NCc2ccc(C(=O)OC)cc2)c2ccccc2c1=O	8.9%	0.7%
Cc1cnc(NC(=O)CCc2ncc(-c3c(F)cccc3F)o2)s1	9.2%	-5.7%
N#Cc1cccc(CSc2nnnn2-c2cccc(F)c2)c1	11.5%	16.1%
CCN1CCN(c2oc(-c3ccc(F)cc3)nc2C#N)CC1	22.3%	2.6%
Nc1nccnc1C(=O)NCc1ccnc(OCc2ccccc2)c1	22.4µM*	10µM*
Fc1ccccc1-c1ccc(CNCC2CCNCC2)o1	-8.5%	-28.2%
SMILES	FMDV FLuc	FMDV Renilla
CC(C)C(C)NC(=O)CCC(=O)c1ccc2c(c1)CCCC2 (configuration not stated)	0.0%	16.9%
COc1cc(C(=O)Nc2ccccc2-c2nc(-c3ccccc3)no2)cc(OC)c1OC	2.8%	-3.1%
COc1ccc(NC(=O)CCCS(=O)(=O)c2nc(-c3ccc(OC)c(OC)c3)cc(C(F)(F)F)n2)cc1OC	28.2µM*	-7.4%
CCn1c(-c2ccc(O)c(OC)c2)nc2c1c(=O)[nH]c(=O)n2Cc1ccccc1	33.1%	28.2%
CCCCC(CC)CN=C(N)NC(N)=NCCCCCCN=C(N)NC(N)=NCC(CC)CCCC (configuration not stated)	u	28.2µM*
CC(C)NC(=O)c1cccc2c1CCCN2Cc1nc(-c2cccc(Cl)c2)no1	u	25.1µM*
CCc1cc2c(=O)c(Oc3ccc(F)cc3)c(C(F)(F)F)oc2cc1OC(C)=O	14.1µM*	10µM*
CC(=O)c1c(C)[nH]c(C(=O)CSc2ccc(Br)cc2)c1C	48.1%	-18.4%
CN(CC(=O)Nc1ccc(OC(F)(F)F)cc1)S(=O)(=O)c1ccc2c(c1)CCC(=O)N2	22.4µM*	u
CCn1c(COc2ccccc2Cl)nnc1SCc1cc(=O)c2cc(C(N)=O)ccc2[nH]1	-5.9%	-1.2%
Cc1ccc(NC(=O)C(C)n2nc(C(=O)O)c3ccccc3c2=O)cc1 (configuration not stated)	26.0%	6.7%
